{"source": "PubChem BioAssay (NCI)", "note": "Several values for one entry are separate records, joined by “and”; a condition that tells them apart may be missing. Equal values may be shown once. The panel holds about 83,000 compounds, 20% with a hit somewhere; the sample as a whole holds those more often.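 For each line, cells grew in 96-well plates with the test compound present at a single concentration for 48 hours.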 Activity calls are given as the source filed them."}
{"tested_on": "SW-620 colon", "assay": "NCI-60 one-dose screen, 48 h (100 = growth as untreated, 0 = no growth, -100 = all killed)", "conditions": "10 µM", "procedure": "(§1) Growth inhibition of the SW-620 human tumor cell line is measured as a screen for anti-cancer activity. Cells are grown in 96 well plates and exposed to the test compound for 48 hours. Compounds are tested at a single concentration, which is 10^-5 M for most compounds. The reported endpoint is percent growth (GI% or GIPRCNT), where numbers from 0 - 100% represent growth inhibition, and numbers from -100% - 0 represent cell death. For example, a value of 40 represents 60% growth inhibition. A value of 0 means no net growth occurred over the course of the experiment. A value of -40 indicates 40% of cells at the beginning of the experiment died by the end of the experiment. A value of -100 means all cells are dead at the end of the experiment.\n(§2) NCI-60 Human Tumor Cell Lines Screen was performed using the standard one-dose NCI protocol, which is described in more detail at https://dtp.cancer.gov/discovery_development/nci-60/default.htm.\n(§3) Compounds with GIPRCNT values below 10 were considered active. Activity score was based on GIPRCNT using the following formula: […]\n(§4) Score is 0 for GIPRCNT values of 100 or above, 50 for GIPRCNT values of 0, and 100 for GIPRCNT values of -100."}
{"compound": "COc1ccc(-c2cscc2N)cc1", "growth": "88.5% (inactive)"}
{"compound": "O=C(O)c1c(Cl)c(Cl)c(Cl)c(Cl)c1-c1c2cc(I)c(=O)c(I)c-2oc2c(I)c(O)c(I)cc12", "growth": "107% (inactive) and 140% (inactive) and 109% (inactive)"}
{"compound": "O=C(Nc1c(Cl)cccc1Cl)Oc1cccc2cccnc12", "growth": "26.8% (inactive)"}
{"tested_on": "SW-620 colon", "assay": "NCI-60 one-dose screen, 48 h (100 = growth as untreated, 0 = no growth, -100 = all killed)", "conditions": "10 µM unless noted", "procedure": "as §1, §2, §3, §4"}
{"compound": "O=C(/C=C\\c1cc(Br)ccc1O)/C=C/c1cc(Br)ccc1O", "growth": "-43.4% (active)"}
{"compound": "CN(Cc1cnc2nc(N)nc(N)c2n1)c1ccc(C(=O)NC(CCC(=O)O)C(=O)O)cc1", "note": "(stereo not given)", "growth": "27.5% (inactive)"}
{"compound": "CCCCCCCCCCCCCCCCN(CC)CC", "growth": "-69.1% (active)"}
{"compound": "CCCCCCCCCCCCCCCC[N+](C)(CCO)Cc1cnc[nH]1", "note": "(stereo not given)", "growth": "-27% (active)"}
{"compound": "CCC(CC)COC(=O)c1ccc(O)c(O)c1", "growth": "80.5% (inactive)"}
{"compound": "S=C(N/N=C/c1ccccn1)Nc1ccccn1", "growth": "32.8% (inactive)"}
{"compound": "N#CC1C(=O)SC2c3ccccc3C(=O)c3ccccc3C12", "note": "(stereo not given)", "growth": "101% (inactive)"}
{"compound": "CN(C)c1ccc(/C=N/N=C(\\C#N)[S][Sn]([Cl])([c]2ccccc2)[c]2ccccc2)cc1", "growth": "-52.2% (active)"}
{"compound": "CCOC(=O)c1c(C)[nH]c(CO)c1C", "growth": "109% (inactive)"}
{"compound": "O=C(/C=C/C=C/c1ccccc1)c1ccco1", "growth": "62.4% (inactive)"}
{"compound": "O=C1c2ccccc2C(=O)c2sc(Nc3ccc(Cl)cc3)nc21", "growth": "-40% (active)"}
{"compound": "O=C1c2ccccc2C(=O)N1c1ccccc1", "growth": "109% (inactive)"}
{"compound": "N#CSCc1ccc(Cl)c(CSC#N)c1", "growth": "20.4% (inactive)"}
{"compound": "O=C1N[C@H]2[C@H](CS[C@H]2CCCCC(=O)N(CCP(c2ccccc2)c2ccccc2)CCP(c2ccccc2)c2ccccc2)N1", "growth": "88.7% (inactive)"}
{"compound": "Nc1ncnc2c1ncn2C1OC(CO)C(O)C1O", "note": "(stereo not given)", "growth": "112% (inactive) and 85.1% (inactive) and 106% (inactive)"}
{"compound": "CCC(c1cccc(O)c1)C(CC)c1cccc(O)c1", "note": "(stereo not given)", "growth": "42% (inactive)"}
{"compound": "C=CCOc1ccc(N=NC(C#N)C#N)cc1", "growth": "40.4% (inactive)"}
{"compound": "CN(C)c1ccc(C(=C2C=CC(=[N+](C)C)C=C2)c2ccc(N(C)C)cc2)cc1", "note": "(tested in a mixture with another compound)", "growth": "-72.3% (active)"}
{"compound": "Oc1c(Cl)cc(Cl)c2cccnc12", "growth": "54.9% (inactive) and 57.5% (inactive)"}
{"compound": "Cn1c2c(c3ccccc31)CCN1C[C@@H]3CCCC[C@H]3C[C@@H]21", "growth": "13.5% (inactive)"}
{"compound": "Cc1cc2nc(CS)[nH]c2cc1C", "growth": "84.7% (inactive)"}
{"compound": "Oc1c(Br)c(Br)c(O)c(Br)c1Br", "growth": "8.91% (active)"}
{"compound": "NC(=S)N/N=C/c1ccc(Cl)s1", "growth": "105% (inactive)"}
{"compound": "O=[N+]([O-])c1ccc(N=Nc2ccc(O)cc2O)cc1", "growth": "47.8% (inactive)"}
{"compound": "COc1cc(/C=C(/C)C[N+](=O)[O-])ccc1O", "growth": "48.9% (inactive)"}
{"compound": "C[N+](C)=c1ccc2nc3c(cc(NCCCNc4cc5oc6cc(=[N+](C)C)ccc-6nc5c5ccccc45)c4ccccc43)oc-2c1", "growth": "-25.5% (active)"}
{"compound": "Cc1c2ccccc2c(C)c2c1ccc1ccccc12", "growth": "99.9% (inactive)"}
{"compound": "CCCCCCCCCCCCCCCCCCOP(=O)([O-])OC1CC[N+](C)(C)CC1", "growth": "46.3% (inactive) and 25% (inactive)"}
{"compound": "Cc1ccc2nc(-[n+]3cc4ccccc4cc3C)ccc2c1", "growth": "55.8% (inactive)"}
{"compound": "O=C1C2=C(Nc3cc([N+](=O)[O-])ccc3N2)OC1c1c2ccccc2cc2ccccc12", "note": "(stereo not given)", "growth": "21.8% (inactive)"}
{"compound": "CNC(=O)N/N=C/c1ccc([N+](=O)[O-])o1", "growth": "105% (inactive)"}
{"compound": "C/C=C1\\SC(=S)NC1=O", "growth": "112% (inactive)"}
{"compound": "Cc1ccc(C(=Nc2ccccc2)N=P(c2ccccc2)(c2ccccc2)c2ccccc2)cc1", "growth": "-40.7% (active)"}
{"compound": "O=C1OCc2cccc3cccc1c23", "growth": "98.2% (inactive)"}
{"tested_on": "SW-620 colon", "assay": "NCI-60 one-dose screen, 48 h (100 = growth as untreated, 0 = no growth, -100 = all killed)", "conditions": "100 µM", "procedure": "as §1, §2, §3, §4"}
{"compound": "COc1ccc(-c2cscc2N)cc1", "growth": "48.4% (inactive)"}
{"compound": "O=C(O)c1c(Cl)c(Cl)c(Cl)c(Cl)c1-c1c2cc(I)c(=O)c(I)c-2oc2c(I)c(O)c(I)cc12", "growth": "13.7% (inactive)"}
{"compound": "O=C(Nc1c(Cl)cccc1Cl)Oc1cccc2cccnc12", "growth": "23.5% (inactive)"}
